Compound activity from PubChem BioAssay.
NR2F2 inh: NR2F2 transcriptional activity inhibitors, primary screen, cell-based, luciferase reporter, HEK293T, luminescence; AID 686940, 2013; hit rate 0.7% among 370,000; COUP transcription factor 2 (Homo sapiens), P24468; HEK293T NGFI-A luciferase reporter; inhibition, % at 8.6 µM;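 active = inhibition above a per-plate cutoff, mean inhibition of test wells between control levels plus 3 SD, cut at about 38% in these data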;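 also: cells cotransfected with COUP-TFII expression vector driving the NGFI-A reporter; 0% = median of COUP-TF2 test wells and 100% = reporter-only cells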
SRC3 inh: SRC3 coactivator transcriptional activity inhibitors, primary screen, cell-based, luminescence | HEK293 GAL4-SRC3 luciferase reporter | hit rate 0.17% among 360,000 | AID 588352, 2011 | inhibition, % at 3.6 µM | Nuclear receptor coactivator 3 (Homo sapiens), Q9Y6Q9;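 active = inhibition above a per-campaign cutoff, the mean of all compounds plus 3 SD, cut at about 60% in these data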;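 also: 0% = DMSO-treated cells and 100% = gossypol-treated cells at 36 µM; higher means less SRC3-driven luciferase light from the GAL4 reporter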
SRC1 inh: SRC1 coactivator transcriptional activity inhibitors, primary screen, cell-based, luminescence; hit rate 0.12% among 360,000; Nuclear receptor coactivator 1 (Homo sapiens), Q15788; HEK293 GAL4-SRC1 luciferase reporter; inhibition, % at 3.6 µM;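 active = inhibition above the campaign mean plus 3 SD, with each screening campaign given its own cutoff, cut at about 60% in these data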;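 also: 0% = DMSO treated cells and 100% = gossypol at 36 µM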
SRC2 inh: inhibition of GAL4-SRC2 driven luciferase reporter, primary screen, SRC2 inhibitor project, cell-based, luminescence | Nuclear receptor coactivator 2 (Homo sapiens), Q15596 | HEK293 GAL4-SRC2 luciferase reporter | inhibition, % at 9 µM | hit rate 0.17% among 370,000 | AID 651957, 2012;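 active = inhibition above the mean inhibition of all tested compounds plus 3 SD, set per campaign, cut at about 52% in these data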;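 also: 0% = DMSO treated cells and 100% = cells given Gossypol at 36 µM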
NR5A2 inv ag: LRH-1 (NR5A2) inverse agonists, primary screen, cell-based, luminescence, HEK293T, StAR-luciferase reporter | LRH-1 transfected, 24 h | AID 602396, 2012 | inhibition, % at 3.6 µM | Nuclear receptor subfamily 5 group A member 2 (Homo sapiens), O00482 | hit rate 0.13% among 360,000;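 active = inhibition above the mean inhibition of all tested compounds plus 3 SD, cut at about 73% in these data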;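 also: 0% = DMSO wells and 100% = reporter-only cells lacking LRH-1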
Target sequence (O00482 whole entry, looked up): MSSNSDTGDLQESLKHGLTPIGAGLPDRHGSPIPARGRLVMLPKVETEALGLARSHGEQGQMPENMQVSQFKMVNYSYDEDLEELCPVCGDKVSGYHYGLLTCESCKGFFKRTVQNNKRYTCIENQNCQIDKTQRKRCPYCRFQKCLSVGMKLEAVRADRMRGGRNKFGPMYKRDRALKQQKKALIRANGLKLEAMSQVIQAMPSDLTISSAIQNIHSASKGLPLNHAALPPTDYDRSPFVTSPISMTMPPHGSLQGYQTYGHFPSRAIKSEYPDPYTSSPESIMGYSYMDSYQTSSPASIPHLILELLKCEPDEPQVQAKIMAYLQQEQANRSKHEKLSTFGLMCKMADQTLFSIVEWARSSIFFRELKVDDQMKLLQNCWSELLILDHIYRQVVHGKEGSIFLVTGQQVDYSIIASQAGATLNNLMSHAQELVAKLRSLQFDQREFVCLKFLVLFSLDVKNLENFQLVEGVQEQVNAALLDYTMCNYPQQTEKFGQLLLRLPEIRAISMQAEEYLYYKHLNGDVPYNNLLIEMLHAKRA
Gal4-VP16 ctr: Gal4-VP16 luciferase reporter inhibitors, counter-screen for COUP-TFII antagonist project, cell-based, luminescence, HEK293 | shares compounds with NR2F2 inh | inhibition, % at 8.5 µM | hit rate 25% among 2,500 | AID 687007, 2013; in the data active = inhibition above about 13%
COUP-TFII conf: NR2F2 transcriptional activity inhibitors, confirmation, cell-based, luciferase reporter, HEK293, triplicate | shares compounds with NR2F2 inh | HEK293 NGFI-A luciferase reporter, luminescence | inhibition, % at 8.5 µM | hit rate 45% among 2,500 | AID 687008, 2013;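 active = mean inhibition over three repeats above a set limit taken from the earlier primary screen, cut at about 38% in these data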;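 also: 100% = cells given the luciferase reporter alone without the COUP-TF2 vector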
Numbers without * were called inactive; . = no result shown; ! = a repeat was not active. This is a sample that favours compounds with a hit; in the whole collection about 0.81% have one here.

SMILES	NR2F2 inh	SRC3 inh	SRC1 inh	SRC2 inh	NR5A2 inv ag	Gal4-VP16 ctr	COUP-TFII conf
Cc1ccc(NS(=O)(=O)c2cccc(C(=O)NC3CCN(Cc4ccccc4)CC3)c2)c(C)c1	56*	-24	-3	32	23	4	28
Cc1ccc(-c2csc(N3CCN(CCCn4c(-c5ccncc5)nc5ccccc54)CC3)n2)cc1	53*	1	-5	0	-26	1	29
COc1ccc(CCNc2nc(C)nc3c2oc2ccccc23)cc1OC	40*	13	13	5	11	0	27
Cc1nn(-c2ccc3ccccc3c2)c(=O)c2ccccc12	-40	-75	-104	-70	-109	.	.
COc1ccc(Oc2cc(C(F)(F)F)nc(N(C)C)n2)cc1	6	8	14	-28	13	.	.
CN(C)S(=O)(=O)c1cccc(C(=O)NC2CCCc3ccccc32)c1 (stereo not drawn)	19	5	-17	8	-8	.	.
Cc1ccc(-n2nc3c(=O)n(C(C)C(=O)NCCCc4ccccc4)nc(C)c3c2C)cc1 (stereo not drawn)	55*	27	12	24	3	-2	45*
CCc1c(C)nc2ncnn2c1NCCc1ccc(Cl)cc1	47*	33	-7	33	27	1	18
CCOC(=O)c1cc2sccc2n1CC(=O)N1CCc2ccccc21	-8	67*	39	-3	0	.	.
COc1cc(S(=O)(=O)NCc2ccncc2)ccc1Br	56*	13	5	16	26	8	44*
COC(=O)C1=C(C(=O)OC)[C@]2([C@@H]3CCCCN[C@@H](Cc4ccccc4)C(=O)N3Cc3ccccc3)C=C[C@H]1O2	19	20	2	-3	11	.	.
Cc1cc2c(NCCc3ccccc3)ncnc2s1	50*	-41	-26	7	-53	-133	29
Clc1ccc(N=NN2CCOCC2)cc1	0	11	1	0	-12	.	.
CC(=O)c1cn(CC(=O)Nc2ccccc2)c2ccccc12	47*	19	17	17	41	-6	19
CC(C)Cc1ccc(C(C)C(=O)Nc2ccccc2O)cc1 (stereo not drawn)	49*	15	13	33	34	7	50*
CN(C)c1cc(O)c(C(=S)Nc2ccccc2)c(N(C)C)c1	-7	-24	-14	-6	-6	.	.
Cc1ccc(-c2nn3c(C)nnc3s2)cc1NC(=O)c1ccc(-c2ccc(Cl)cc2Cl)o1	23	-5	9	-9	-6	.	.
COC(=O)CCn1nnc(-c2ccc(C(C)C)cc2)n1	86*	44	51	86*	49	83*	87*
CN(Cc1ccc(OCC(O)CN2CCCCC2)cc1)Cc1ccnc2ccccc12 (stereo not drawn)	59*	12	15	20	25	8	44*
CN(c1ccccc1)S(=O)(=O)c1ccc(C(=O)Nc2cccc(S(=O)(=O)N3CCOCC3)c2)cc1	56*	12	19	8	20	0	43*
COc1ccc(N(CC(=O)Nc2ccccc2OC)S(=O)(=O)c2ccc(OC)c(OC)c2)cc1	15	-5	1	2	26	.	.
O=C(O)c1ccccc1C(=O)Nc1ccc(Oc2cccc3ccccc23)cc1	100*	71*	56	89*	62	46*	34
CCN(CC)S(=O)(=O)c1ccc(C(=O)NCC2CCCCC2)cc1	4	-15	-28	-14	11	.	.
Cc1ccc(NC(=O)c2cc(C)n(-c3ccccc3)c2C)cc1	70*	66*	65*	56*	68	60*	84*
Cc1cc(C)nc(NC(N)=NCCc2c[nH]c3ccccc23)n1	40*	25	17	3	27	-6	13
SMILES	NR2F2 inh	SRC3 inh	SRC1 inh	SRC2 inh	NR5A2 inv ag	Gal4-VP16 ctr	COUP-TFII conf
CCCCC(=O)NC(c1cccc([N+](=O)[O-])c1)c1ccc2cccnc2c1O (stereo not drawn)	30	22	25	44	11	.	.
Cc1cc(C)cc(C(=O)OCCCN(C)C2CN(Cc3cn(Cc4ccc([N+](=O)[O-])cc4)nn3)S(=O)(=O)C2)c1 (stereo not drawn)	31	.	.	-31	.	.	.
CCN(CC)S(=O)(=O)c1ccc(NC(=O)c2ccc(N(C)S(C)(=O)=O)cc2)cc1	68*	27	8	22	36	3	53*
Cc1ccc(Oc2ccc(C(=O)NCc3ccncc3)cc2)cc1	74*	16	26	45	63	-7	41*
O=C1C=CC(n2cc(F)c(=O)[nH]c2=O)O1 (stereo not drawn)	14	30	24	1	24	.	.
COc1ccc(-c2nc(N3CCCCCC3)sc2C(=O)c2ccccc2)cc1	58*	6	-9	-35	-4	-11	-2
CCN(CC)S(=O)(=O)c1ccc(C)c(NC(=S)N2CCN(C/C=C/c3ccccc3)CC2)c1	43*	23	12	12	17	-10	24
Cc1cc(/C=C2\Sc3ccccc3N2C)cc(C)[n+]1CC1CCCO1 (stereo not drawn)	49*	48	43	-1	62	12	62*
CCCc1nc2c(=O)n(C)c(=O)nc-2n(C)n1	68*	90*	87*	67*	89*	37*	60*
CCOc1ccc(CN(C)C(=O)CNC(=O)C2CCCCC2)cc1OC	-5	-8	-16	13	8	.	.
CN(C)c1ccc(/C=N/NC(=O)c2ccccn2)cc1	-48	-45	-63	-26	-169	.	.
CCOC(=O)c1cc2c(=O)n3cccc(C)c3nc2n(CC2CCCO2)c1=NC(C)=O (stereo not drawn)	73*!	-12	8	5	10	-5	-8
CCNS(=O)(=O)c1ccc(CCC(=O)N2CCN(c3ccccc3)CC2)cc1	43*	10	5	29	0	9	4
O=C(OC12CCCN(C1)/C(=C/c1cccnc1)C2)c1ccc(F)cc1 (stereo not drawn)	41*	.	.	7	.	1	24
COCCNC(=O)C1(C)CCCN(C(=O)c2cc(C)on2)C1 (stereo not drawn)	-3	4	10	-6	-19	.	.
CCN1CCCCC(NC(=O)c2ccccc2OC)C1=O (stereo not drawn)	3	.	.	-7	.	.	.
